target: PROP1 (Homo sapiens, UniProt O75360 56-141, R99H); assay: PBM; 200 nM protein, PBS; conditions: dsDNA, one strand shown
Sequence (O75360 56-141 R99H): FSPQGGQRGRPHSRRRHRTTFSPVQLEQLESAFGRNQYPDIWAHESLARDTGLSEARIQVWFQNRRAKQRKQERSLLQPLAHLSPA

Sequence | binding signal
ACCGAGAG | 6.74 upbm affinity estimate (log intensity, higher = more binding, comparable within an allelic series)
AGGCCAGG | 6.97 upbm affinity estimate (log intensity, higher = more binding, comparable within an allelic series)
AATATGAA | 8.01 upbm affinity estimate (log intensity, higher = more binding, comparable within an allelic series)
CCAGGGTC | 6.85 upbm affinity estimate (log intensity, higher = more binding, comparable within an allelic series)
CGATGCCC | 6.86 upbm affinity estimate (log intensity, higher = more binding, comparable within an allelic series)
AAGGGAGT | 6.7 upbm affinity estimate (log intensity, higher = more binding, comparable within an allelic series)
GCTCCTCC | 6.55 upbm affinity estimate (log intensity, higher = more binding, comparable within an allelic series)
CCGCACCC | 6.9 upbm affinity estimate (log intensity, higher = more binding, comparable within an allelic series)
CGGCTCCA | 6.76 upbm affinity estimate (log intensity, higher = more binding, comparable within an allelic series)
ACGGTAGG | 6.62 upbm affinity estimate (log intensity, higher = more binding, comparable within an allelic series)
ATGCCAGC | 6.77 upbm affinity estimate (log intensity, higher = more binding, comparable within an allelic series)
ATTATGGG | 8.87 upbm affinity estimate (log intensity, higher = more binding, comparable within an allelic series)
CACGACGA | 6.8 upbm affinity estimate (log intensity, higher = more binding, comparable within an allelic series)
GGAGCAGA | 6.89 upbm affinity estimate (log intensity, higher = more binding, comparable within an allelic series)
GGCCACCA | 6.82 upbm affinity estimate (log intensity, higher = more binding, comparable within an allelic series)
CTCAGCGC | 6.86 upbm affinity estimate (log intensity, higher = more binding, comparable within an allelic series)
AATTCAAC | 7.78 upbm affinity estimate (log intensity, higher = more binding, comparable within an allelic series)
CCTGTTAG | 8.15 upbm affinity estimate (log intensity, higher = more binding, comparable within an allelic series)
AACTAAAT | 8.6 upbm affinity estimate (log intensity, higher = more binding, comparable within an allelic series)
CCCGGGAA | 6.79 upbm affinity estimate (log intensity, higher = more binding, comparable within an allelic series)

target: PROP1 (Homo sapiens, UniProt O75360 56-141, F88S); assay: PBM; 200 nM protein, PBS; conditions: dsDNA, one strand shown
Sequence (O75360 56-141 F88S): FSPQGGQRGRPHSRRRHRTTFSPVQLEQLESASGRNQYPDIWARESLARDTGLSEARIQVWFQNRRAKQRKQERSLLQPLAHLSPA

Sequence | binding signal
CCGGGCTA | 6.52 upbm affinity estimate (log intensity, higher = more binding, comparable within an allelic series)
CCGACCGG | 6.35 upbm affinity estimate (log intensity, higher = more binding, comparable within an allelic series)
AGGGCCGC | 6.5 upbm affinity estimate (log intensity, higher = more binding, comparable within an allelic series)
GTCAGGAC | 6.86 upbm affinity estimate (log intensity, higher = more binding, comparable within an allelic series)
GGATGCAC | 6.83 upbm affinity estimate (log intensity, higher = more binding, comparable within an allelic series)
ATATTTGC | 7.34 upbm affinity estimate (log intensity, higher = more binding, comparable within an allelic series)
GGCATGAC | 6.7 upbm affinity estimate (log intensity, higher = more binding, comparable within an allelic series)
AGACCGTC | 6.81 upbm affinity estimate (log intensity, higher = more binding, comparable within an allelic series)
GCAAATAA | 7.34 upbm affinity estimate (log intensity, higher = more binding, comparable within an allelic series)
AGGCTCCG | 6.8 upbm affinity estimate (log intensity, higher = more binding, comparable within an allelic series)
GTGCGCCA | 6.75 upbm affinity estimate (log intensity, higher = more binding, comparable within an allelic series)
AGCCTGGC | 6.67 upbm affinity estimate (log intensity, higher = more binding, comparable within an allelic series)
CCCGCGCA | 6.76 upbm affinity estimate (log intensity, higher = more binding, comparable within an allelic series)
GCCATGGC | 6.74 upbm affinity estimate (log intensity, higher = more binding, comparable within an allelic series)
GGTAAATA | 7.4 upbm affinity estimate (log intensity, higher = more binding, comparable within an allelic series)
GACATTAC | 7.27 upbm affinity estimate (log intensity, higher = more binding, comparable within an allelic series)
GCTCCGCA | 6.66 upbm affinity estimate (log intensity, higher = more binding, comparable within an allelic series)
GGAACGCC | 6.68 upbm affinity estimate (log intensity, higher = more binding, comparable within an allelic series)
TGATTACA | 7.5 upbm affinity estimate (log intensity, higher = more binding, comparable within an allelic series)
CCTTCGGC | 6.53 upbm affinity estimate (log intensity, higher = more binding, comparable within an allelic series)

Sequence | binding signal
ACCGAGAG | 6.73 upbm affinity estimate (log intensity, higher = more binding, comparable within an allelic series)
AGGCCAGG | 6.49 upbm affinity estimate (log intensity, higher = more binding, comparable within an allelic series)
AATATGAA | 7.42 upbm affinity estimate (log intensity, higher = more binding, comparable within an allelic series)
CCAGGGTC | 6.62 upbm affinity estimate (log intensity, higher = more binding, comparable within an allelic series)
CGATGCCC | 6.71 upbm affinity estimate (log intensity, higher = more binding, comparable within an allelic series)
AAGGGAGT | 6.82 upbm affinity estimate (log intensity, higher = more binding, comparable within an allelic series)
GCTCCTCC | 6.45 upbm affinity estimate (log intensity, higher = more binding, comparable within an allelic series)
CCGCACCC | 6.69 upbm affinity estimate (log intensity, higher = more binding, comparable within an allelic series)
CGGCTCCA | 6.74 upbm affinity estimate (log intensity, higher = more binding, comparable within an allelic series)
ACGGTAGG | 6.62 upbm affinity estimate (log intensity, higher = more binding, comparable within an allelic series)
ATGCCAGC | 6.73 upbm affinity estimate (log intensity, higher = more binding, comparable within an allelic series)
ATTATGGG | 7.21 upbm affinity estimate (log intensity, higher = more binding, comparable within an allelic series)
CACGACGA | 6.95 upbm affinity estimate (log intensity, higher = more binding, comparable within an allelic series)
GGAGCAGA | 6.82 upbm affinity estimate (log intensity, higher = more binding, comparable within an allelic series)
GGCCACCA | 6.75 upbm affinity estimate (log intensity, higher = more binding, comparable within an allelic series)
CTCAGCGC | 6.88 upbm affinity estimate (log intensity, higher = more binding, comparable within an allelic series)
AATTCAAC | 7.25 upbm affinity estimate (log intensity, higher = more binding, comparable within an allelic series)
CCTGTTAG | 7.19 upbm affinity estimate (log intensity, higher = more binding, comparable within an allelic series)
AACTAAAT | 7.5 upbm affinity estimate (log intensity, higher = more binding, comparable within an allelic series)
CCCGGGAA | 6.66 upbm affinity estimate (log intensity, higher = more binding, comparable within an allelic series)

Source: paper PMC11006913
